Screens from PubChem.
Sampled rows, rich in hits. Any-hit rate of the full collection: about 28%.
hDAT+cocaine: changed human dopamine transporter uptake under cocaine IC80 | B-score at 10 µM | 110,000 tested, 1.3% active | LLC-PK1 hDAT cells, [14C]-dopamine uptake with cocaine IC80; actives deviate in either direction | Q01959 | AID 449768;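 active = Z score or B-score, a plate-position-corrected score, falls beyond the plate's 99.7% confidence bounds, in either direction; inactive = both scores lie inside the 99.7% bounds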;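 note: scored against the spread of the other compound wells on the same plate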
CYP2C19 inhib: human CYP2C19 inhibition; CYP2C19 Supersomes, luciferin-H EGE luminescence, 30 min; inhibition, % at 5 µM; P33261; 96,000 tested, 21% active;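 active = CYP2C19 inhibition above a set limit at 5 µM in the primary screen, cut at about 50% in these data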;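 note: plate controls were negative control wells for no effect and 2.5 mM tranylcypromine positive control for full effect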
CYP2C19 act: activators of human cytochrome P450 2C19; recombinant CYP2C19, luciferin-H EGE luminescence; hits give high values; 0 = fully inhibited enzyme, 1 = untreated enzyme; 96,000 tested, under 10 active; activation factor at 5 µM; AID 1025; P33261;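 active = activation factor of at least 2 at 5 µM in the primary screen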;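 note: 0 = wells with 2.5 mM tranylcypromine and 1 = vehicle-only wells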
D1 mod: D1 dopamine receptor (human) allosteric modulation | P21728 | HEK293 D1, CRE-luciferase, dopamine EC30 potentiation; actives deviate in either direction | B-score at 10 µM | 58,000 tested, 5.9% active | AID 641;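 active = luminescence count or its row- and column-corrected plate score outside the 99.7% band of the plate's sample wells, on either side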
CYP2C9 activ: increases human cytochrome P450 2C9 activity; 96,000 tested, 1.4% active; activation factor at 5 µM; recombinant CYP2C9, luciferin-H conversion, luminescence; hits give high values; factor 1 = untreated enzyme, 0 = blocked; AID 1024;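 active = activation factor of 2 or more for CYP2C9 at a 5 µM dose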;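 note: 0 = sulfaphenazole-blocked wells and 1 = vehicle-only wells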
Target sequence (P11712 whole entry, looked up): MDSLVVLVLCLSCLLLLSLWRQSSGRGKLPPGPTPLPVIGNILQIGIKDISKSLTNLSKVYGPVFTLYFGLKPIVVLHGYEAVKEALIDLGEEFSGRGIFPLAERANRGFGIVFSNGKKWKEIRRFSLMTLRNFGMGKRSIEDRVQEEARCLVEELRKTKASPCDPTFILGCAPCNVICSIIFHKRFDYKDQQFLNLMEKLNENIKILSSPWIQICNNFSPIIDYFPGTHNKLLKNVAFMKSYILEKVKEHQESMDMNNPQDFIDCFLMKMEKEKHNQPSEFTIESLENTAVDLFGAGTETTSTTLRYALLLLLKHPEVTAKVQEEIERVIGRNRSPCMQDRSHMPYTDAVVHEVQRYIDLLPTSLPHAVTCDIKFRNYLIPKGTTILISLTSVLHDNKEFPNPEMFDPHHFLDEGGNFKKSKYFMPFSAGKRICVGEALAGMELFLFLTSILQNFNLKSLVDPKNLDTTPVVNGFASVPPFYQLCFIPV
CYP2C9 inh: blocks human cytochrome P450 2C9. inhibition, % at 5 µM. P11712. CYP2C9 Supersomes, luciferin-H conversion, luminescence. 96,000 tested, 20% active. AID 777;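 active = blocking of liver enzyme CYP2C9 beyond about 50% at 5 µM, limit read from the data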
* hit, by the source's call; · = no result given.

SMILES	hDAT+cocaine	CYP2C19 inhib	CYP2C19 act	D1 mod	CYP2C9 activ	CYP2C9 inh
CCC(=O)Nc1cc(OC)c(NC(=O)c2ccccc2)cc1OC	0.28	-12	1.1	·	1.1	-8
COc1ccc(-c2cc(C(F)(F)F)c(C#N)c(SCC(=O)Nc3ccc(C)cc3)n2)cc1	-0.11	12	0.9	·	0.5	49
Cn1c(-c2ccc[nH]c2=O)nc2cc(Cl)ccc21	0.78	·	·	·	·	·
C#CCOCCOCCOCCNc1nc(N2CCN(C(=O)[C@H](CCC(=O)O)n3cc(C(N)[C@H](C)CC)nn3)CC2)nc(N2CCN(C(=O)[C@H](CCC(=O)O)n3cc(C(N)[C@H](C)CC)nn3)CC2)n1 (some centres not stated)	-0.0054	·	·	·	·	·
CC1Cc2cc(C3(O)C(=O)c4ccccc4C3=O)ccc2N1 (configuration not stated)	0.12	60*	0.4	·	2.4*	-142
CCOc1ccccc1NC(=O)CSc1nc2cccnc2n1C	-0.83	66*	0.3	-0.011	0.8	18
O=c1[nH]c(CSc2nnc(COc3ccccc3)n2-c2ccccc2)nc2ccccc12	2.4	85*	0.1	0.25	0.1	90*
O=C1Nc2cc(Cl)c(Cl)cc2N(O)N1c1cccc(Cl)c1	1.3	-10	1.1	·	0.5	52*
Cc1ccc(-c2csc3nc4cc(C(=O)NC5CCC(O)CC5)ccc4c(=O)n23)cc1 (configuration not stated)	-0.41	·	·	·	·	·
CCCOc1ccc(CSc2nnc(CCC)n2N)cc1	1.3	66*	0.3	-0.92	0.5	55*
COc1cc(O)c(C(CC(=O)N2CCOCC2)c2cc(OC)c(OC)c(OC)c2)c(OC)c1 (configuration not stated)	0.78	·	·	·	·	·
O=C(CCCOc1ccc(Cl)cc1Cl)NCC1CCCO1 (configuration not stated)	0.93	·	·	·	·	·
CN(/C(=N\S(=O)(=O)c1ccccc1)C(F)(F)F)c1ccccc1	-0.086	29	0.7	·	1	-3
O=C1NC2(CCOc3ccccc32)C(=O)N1CC(=O)N(Cc1ccccc1)C1CCS(=O)(=O)C1 (configuration not stated)	-0.96	16	0.8	-0.19	0.8	22
CCN(CC)C(=O)C1CC(=O)N(c2ccc(F)c(Cl)c2)C1 (configuration not stated)	0.079	-2	1	-0.96	1.1	-11
COc1ccc(/C=C/C(=O)NCC(=O)N/N=C/c2cc(Br)ccc2OCc2ccccc2)cc1	1	-15	1.1	·	0.2	77*
COc1ccc2[nH]c(C)c(CCN3C(=O)OC(C)(C)C3(C)O)c2c1 (configuration not stated)	-0.55	99*	0	-0.1	0.1	86*
CC(=O)Nc1c(C(=O)N2CCCCCC2)cnn1-c1ccccc1Cl	0.088	·	·	·	·	·
CCOC(=O)C1=C(C)NC(=O)CC1c1ccccc1 (configuration not stated)	-1.2	8	0.9	1.2	1	-3
CCN(CC)C(=O)c1ccc(NS(=O)(=O)c2ccccc2)cc1	1.6	82*	0.2	0.62	0.2	77*
CC(C)(C)C1=C(C#N)C(c2cc3c(cc2Br)OCO3)C(C#N)=C(N)O1 (configuration not stated)	-0.63	21	0.8	-0.0033	0.8	25
C=C1CCN([C@@H](Cc2ccccc2)C(=O)NC2CCN(Cc3ccccc3)CC2)S(=O)(=O)c2ccccc21	0.54	·	·	·	·	·
O=C(c1cnccn1)N1CCN(c2ccccc2)CC1	·	53*	0.5	·	1.1	-6
O=C1c2sc3nc4ccccc4n3c2C(=O)N1c1ccccc1Cl	-0.15	-10	1.1	-0.23	0.4	60*
CSCC[C@H](Nc1ncnc2sc(C)c(C)c12)C(=O)O	0.54	-7	1.1	·	0.2	83*
SMILES	hDAT+cocaine	CYP2C19 inhib	CYP2C19 act	D1 mod	CYP2C9 activ	CYP2C9 inh
CN(CC(=O)Nc1cccc2c1CCCC2)S(=O)(=O)c1ccc(Br)cc1	-0.49	3	1	·	1	-4
O=C(Cn1ncc2c(=O)oc3ccccc3c21)N1CCCN(Cc2ccccc2F)C1	-0.51	-1	1	-0.38	0.8	18
CC(NC(=O)CC(O)(C(F)(F)F)C(F)(F)F)c1ccccc1 (configuration not stated)	-1.2	78*	0.2	1.2	0.4	57*
CN(C)C(/C=C/Nc1ccc(F)cc1)=C(C#N)C#N	0.93	59*	0.4	·	0.7	32
CC(C)c1ccc(O)c(NC(=O)c2cccnc2)c1	-0.46	70*	0.3	·	0.5	48
O=S(=O)(c1ccc(Cl)cc1)N1CCCC1c1nc(-c2ccc(Cl)cc2)no1 (configuration not stated)	1	·	·	·	·	·
O=C1NCCCC2c3cc(O)c4ccccc4c3OC12N1CCCCC1 (configuration not stated)	-3.4*	42	0.6	0.00095	0.9	12
COc1ccc(C2CC(c3ccc(Cl)c(Cl)c3)Nc3nc(N)nn32)cc1 (configuration not stated)	0.44	16	0.8	-0.28	0.8	24
O=C(Nc1ccc(Cl)cc1)C1CCCN(S(=O)(=O)c2cnc[nH]2)C1 (configuration not stated)	-0.52	90*	0.1	-0.0097	0.1	88*
O=C(CSc1nnc(Cc2ccccc2)o1)NCCN1C(=O)CSC1=O	1.3	5	1	-0.73	1	-4
COC(=O)c1cc(OC)c(OC)cc1NC(=O)c1c(-c2ccccc2)noc1C	0.3	56*	0.4	3.3	0.2	75*
CCSc1nnc(Cc2cc(=O)[nH]c(=O)[nH]2)n1-c1cc(C)ccc1C	-0.32	-15	1.1	·	1.1	-9
Cc1ccc(-c2nnn(C(C)C(=O)N3c4ccccc4CCc4ccccc43)n2)cc1 (configuration not stated)	-0.37	·	·	·	·	·
CCOC(=O)C1=C(C)NC2=C(C(=O)CCC2)C1c1coc2ccccc2c1=O (configuration not stated)	1.2	65*	0.4	·	0.3	68*
Cc1ccccc1CN(c1ccc(C(=O)Nc2ccccc2C(=O)NCc2ccco2)cc1)S(C)(=O)=O	0.3	99*	0	·	0.2	83*
Cc1ccc(S(=O)(=O)N2CCC(C(=O)NNS(=O)(=O)c3ccc(Cl)cc3)CC2)cc1	-0.65	8	0.9	·	1.3	-28
CC(C)CCn1nc(C(=O)OC(C)C(=O)NC(N)=O)c2ccccc2c1=O (configuration not stated)	·	37	0.6	·	0.3	67*
CCOC(=O)c1[nH]c(C)c(C(=O)NC2CCCCCC2)c1C	0.23	·	·	2.3	·	·
O=C(CSc1ccc2c(c1)OCCO2)Nc1ccc(Br)cc1	0.049	95*	0	·	0.3	75*
Cc1c(C(=O)c2ccc(Cl)cc2Cl)cnc2cc3c(cc12)OCO3	-8.5*	·	·	·	·	·
CC(=O)C1=NN(c2ccccc2)C2(S1)S/C(=C\c1ccccc1)C(=O)N2c1ccccc1 (configuration not stated)	0.76	-15	1.1	·	0.4	58*
Cc1ccc(OCC(O)CNC(=O)c2ccccc2C(=O)O)cc1 (configuration not stated)	-0.29	0	1	·	1	4
O=C(CC(=O)c1ccccc1)Nc1ccc2c(c1)OCCO2	0.4	20	0.8	-1.5	1.1	-13
Cc1ccc(NC(=O)c2ccc(CNc3c(N4CCOCC4)c(=O)c3=O)cc2)cc1	·	6	0.9	·	0.8	18
